# Bioassay records as filed in PubChem.
# In the library only some 10% were active in any assay of this set; here they are far more common.
# ALDH1A1 block = ALDH1A1 (human) enzyme inhibition; P00352; Purified ALDH1A1, NADH fluorescence, propionaldehyde substrate; Potency, µM (series often up to 75.3 µM), without a hit: at the highest dose activity, negative = inhibition, usual class: inhibitors; actives 7.3% (n = 220,000);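 further: potency means the concentration at half of the fitted maximal effect; plate controls were no enzyme wells and a reference inhibitor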
# Target sequence (P00352 whole entry, looked up): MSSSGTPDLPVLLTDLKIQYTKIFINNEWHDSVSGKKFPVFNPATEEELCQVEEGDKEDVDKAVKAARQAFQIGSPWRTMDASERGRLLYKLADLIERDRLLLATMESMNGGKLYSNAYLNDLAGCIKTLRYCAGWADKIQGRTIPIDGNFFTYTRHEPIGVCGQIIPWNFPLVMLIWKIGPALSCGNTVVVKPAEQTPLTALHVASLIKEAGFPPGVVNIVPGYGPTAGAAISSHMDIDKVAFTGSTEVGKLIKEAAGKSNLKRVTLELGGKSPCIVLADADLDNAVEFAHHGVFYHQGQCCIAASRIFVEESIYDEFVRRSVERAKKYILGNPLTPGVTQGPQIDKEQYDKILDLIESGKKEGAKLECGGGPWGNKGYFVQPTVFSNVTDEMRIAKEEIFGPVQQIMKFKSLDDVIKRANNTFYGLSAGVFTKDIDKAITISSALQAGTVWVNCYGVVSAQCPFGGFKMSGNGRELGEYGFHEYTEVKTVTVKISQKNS
# PNC assembly inh = inhibitors of perinucleolar compartment assembly; activity change (PNC), negative = inhibition, % at 10 µM; actives 3.1% (n = 140,000); PC3M PTB-GFP, PNC prevalence imaging, 16 h; hits give low values; AID 2417;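 active means readout at or below -70, meaning at least 70% loss of cells showing the perinucleolar compartment, a nuclear body marking cancer cells; inconclusive means readout between -30 and a set limit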;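 further: plate controls were DMSO wells for no effect and camptothecin positive control wells for full effect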
#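 PC3M cells stably expressing PTB-GFP, 750–1000 cells/well, treated 16 h at 37 °C with compound (23 nl of library stock), in duplicate. After paraformaldehyde fixation and Hoechst stain, imaged at 20x; PNC prevalence scored by image analysis.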
# HPGD block = inhibitors of human 15-hydroxyprostaglandin dehydrogenase (HPGD); P15428; purified HPGD, NADH fluorescence kinetic, PGE2 substrate; Potency, µM, inactives show at the highest dose activity change, negative = inhibition, usual class: inhibitors; actives 4.3% (n = 150,000); further: potency means the concentration at half of the fitted maximal effect
# Target sequence (P15428 whole entry, looked up): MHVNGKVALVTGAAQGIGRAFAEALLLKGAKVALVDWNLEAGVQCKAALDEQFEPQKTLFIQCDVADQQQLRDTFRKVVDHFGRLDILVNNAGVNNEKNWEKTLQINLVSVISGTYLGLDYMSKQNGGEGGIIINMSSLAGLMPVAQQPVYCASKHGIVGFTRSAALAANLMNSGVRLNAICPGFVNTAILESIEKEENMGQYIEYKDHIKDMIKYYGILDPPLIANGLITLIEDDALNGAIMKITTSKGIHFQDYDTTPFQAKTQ
#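 20 nM HPGD preincubated 15 min at room temperature with compound in 50 mM Tris-HCl pH 8, 0.01% Tween 20. Started with 1 mM NAD+ and 30 uM prostaglandin E2; NADH fluorescence (360/450 nm) read 5 times over 30-s intervals, last minus first.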
# IMPase cell inh = membrane-permeable compound that blocks inositol monophosphatase | 120,000 tested, under 10 active | AID 901 | P97697 | inhibition (IP1 accumulation), % at 46.1 µM | CHO-M1 cells, IP1 accumulation, HTRF TR-FRET ratio; active means well fitted curve in the direction sought with a large enough effect in the signal ratio, not every such curve was filed as active; inconclusive means small, poorly fitted or top-dose-only effect, or a change in a side signal; inactive means no such curve, though single readings can be large or run the other way; the % refers to the signal ratio;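 further: cells stimulated with carbachol in lithium chloride buffer; plate controls were DMSO basal wells for no effect and reference inhibitor wells for full effect; higher means more IMPase inhibition seen as more IP1 and lower FRET ratio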
#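 Measured: the HTRF emission ratio (665/620 nm) plus the 620 nm donor channel, each fitted to the Hill equation to give AC50. Cells were CHO-M1 given compounds up to 46 uM and a 30 min carbachol stimulation at 37C.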
# Lamin A splicing = modulators of lamin A splicing; HeLa LMNA splicing GFP/RFP minigene ratio, 48 h; Potency, µM (top dose mostly 46.1 µM), for inactives: top-dose ratio change, negative = inhibition, most hits filed as inhibitors; AID 1487; actives 0.01% (n = 200,000); active means well fitted inhibition curve with a large enough effect in the signal ratio, with a control signal flat, not every such curve was filed as active; inconclusive means small, poorly fitted or top-dose-only effect, or effect the other way, or a change in a side signal; the % refers to the signal ratio; further: potency means the concentration at half of the fitted maximal effect
#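 S3 HeLa cells stably expressing lamin A-EGFP splicing minigene plus DsRed2, 600 cells/well, 48 h compound exposure at 37C. Laser-scanning cytometry; analysed as GFP (500-530 nm)/RFP (575-640 nm) total intensity ratio; 0.5% DMSO vehicle.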
# Luc counter = counter-screen: inhibitors of Kinase-Glo firefly luciferase. Kinase-Glo luciferase, ATP luminescence, 8 min. Potency, µM (doses to about 38.3 µM), without a hit: at the highest dose activity change, negative = inhibition, most hits filed as inhibitors. actives 0.28% (n = 200,000). AID 1379; active means well fitted inhibition curve with a large enough effect; inconclusive means small, poorly fitted or top-dose-only effect; further: potency means the concentration at half of the fitted maximal effect; nearly all actives have a fitted effect of over 60% in size
#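 Light output from Kinase-Glo luciferase with luciferin and 10 uM ATP in 50 mM imidazole pH 7.2, KCl, MgCl2, Tween 20, BSA; compound pin-delivered, 8-min ambient incubation, then luminescence read.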
# An asterisk follows results filed as active; ? = inconclusive; / = no result given; [ ] = dose if it differs, or a comment. Unless noted, the call rests on the fitted dose curve; in most records, active means well fitted inhibition curve with a large enough effect (not every such curve was filed as active); inconclusive means small, poorly fitted or top-dose-only effect, or another doubt; inactive means no such curve, though single readings can be large or run the other way. Unless noted, on the % scale 0 is the no-effect control and ±100 the full control effect.
SMILES,ALDH1A1 block,PNC assembly inh,HPGD block,IMPase cell inh,Lamin A splicing,Luc counter
O=C(NCc1ccccc1F)C1CCCN(C(=O)NC2CCCCC2)C1 (stereo not given),3%,-124*,-12%,8,?,-2%
O=C(NNc1ccccc1[N+](=O)[O-])Nc1ccc(Cl)c(Cl)c1,?,21,-19%,/,?,2%
COc1ccc(N(CC(=O)Nc2ccccc2F)S(=O)(=O)c2ccc(C)c([N+](=O)[O-])c2)cc1,11µM*,/,/,/,/,0%
CC(C)CCn1cnc2c(oc3nc4c(cc32)CCCC4)c1=O,3.2µM*,/,/,/,/,/
CCOc1cc(C(=O)Nc2ccc(NC(=O)c3cc4ccccc4o3)c(OC)c2)cc(OCC)c1OCC,/,/,/,-4,/,/
CCCC(C)C(=O)OCC(=O)Nc1ccc(Br)cc1 (stereo not given),11µM*,/,/,/,/,2%
CCN(CC)S(=O)(=O)c1cccc(-c2n[nH]c(=S)n2Cc2ccccc2)c1,7.1µM*,/,/,/,-15%[46 µM],1%
CCC1=C2CC[C@H]3C(=O)NC(=O)[C@H]3[C@H]2[C@@]2(C)C(=NCC(=O)OC)OC(=O)N2C1=O,-3%,/,-7%,/,/,-3%
CCOC(=O)c1cc(S(=O)(=O)N2CCN(c3cc(C)ccc3C)CC2)[nH]n1,/,/,/,/,-14%[46 µM],/
CCOC(=O)C(NC(=O)c1ccccc1)(N1CCCC1=O)C(F)(F)F (stereo not given),8%,-85*,-14%,2,7%,-2%
O=c1c(-c2ccccc2)nc2cnc(N3CCOCC3)nc2n1CCc1ccccc1,?,/,/,/,-8%,/
CN(C)CCN1C(=O)CC[C@]2(C)C1=CC[C@@H]1[C@@H]2CC[C@]2(C)[C@H]1CC[C@]2(C)O,5%[13.5 µM],/,-11%,/,/,-4%[7.66 µM]
CCOc1ccccc1Nc1nc(-c2sc(NC(=O)c3ccccc3)nc2C)cs1,?,25,-22%,5,-2%,-2%
COCCNC(=O)c1ccc2c(c1)nc(C)n2-c1cccc(F)c1,4%,?,7.1µM*,-1,-5%,0%
CC(=O)Nc1ccc(C(=O)NNC(=O)c2cc([N+](=O)[O-])cc([N+](=O)[O-])c2)cc1,10%,/,/,/,16%[46 µM],1%
CCOc1ccc(C(=O)Nc2ccc(-c3nc4ccccc4s3)c(C)c2)cc1OCC,/,/,/,/,-4%[46 µM],/
Cc1cc(C)cc(N(CC(=O)NCCSCc2ccccc2)S(C)(=O)=O)c1,-5%,/,/,/,/,2%
CS(=O)(=O)Nc1ccc(C(=O)N2CCc3ccccc3C2)cc1,-5%,/,/,/,?,-3%
Cc1cccc(CN2C(=O)CCSc3ccc(Cl)cc32)c1,14µM*,31,-10%,4,-4%,-2%
COc1ccc(Cc2ccccc2C(=O)O)c2ccccc12,8%[13.5 µM],/,-3%,/,/,-2%[7.66 µM]
Cc1ccc(S(=O)(=O)CC(=O)N(C)C)cc1,5%,-100*,-5%,-6,-9%,0%
CCc1nc(N2CCCCC2)c2oc3ccccc3c2n1,13µM*,-23,-12%,-1,?,-1%
O=C(O)CCCN1C(=O)/C(=C\c2ccco2)SC1=S,?,/,/,/,3%[46 µM],-8%
COc1ccccc1NC(=O)N1CCCC1C(=O)Nc1ccc2c(c1)OCO2 (stereo not given),3%,-13,-9%,15,-9%,0%
COc1ccccc1C(=O)Nc1cccc(C(=O)OCc2cc(=O)n3nc(C)sc3n2)c1,/,/,/,/,5%[46 µM],/
SMILES,ALDH1A1 block,PNC assembly inh,HPGD block,IMPase cell inh,Lamin A splicing,Luc counter
CCCCCCCCCCS(=O)(=O)N/N=C/c1ccccc1OC,?,-7,-15%,/,?,1%
Cc1ccc(C(C)C)c(OCC(=O)Nc2ccc(-c3nc4ncccc4o3)cc2C)c1,/,/,/,-2,/,/
O=C(COc1ccc(Cl)cc1)N1CCN(C(=O)c2cccc(F)c2)CC1,14µM*,36,3%,1,-3%,5%
CCOc1ccc2nc(NC(=O)CSc3ccc(Cl)cc3)sc2c1,-74%,44,-25%,6,8%,1%
COC(=O)c1cc(NC(=S)NCc2ccc(Cl)cc2)cc(C(=O)OC)c1,11µM*,?,-25%,-4,?,3%
O=C1CC(c2ccco2)CC(O)=C1C=NCCN1CCN(C(=O)Nc2ccc(Cl)cc2)CC1 (stereo not given),4%,-99*,-4%,/,3%,-2%
COc1ccc(C(=O)CSc2nnc(CNc3ccc(C)cc3C)n2Cc2ccco2)cc1,7.1µM*,-9,?,1,?,0%
CCc1ccccc1NC(=O)Cn1c(=O)oc2ccccc21,/,/,/,/,-6%[46 µM],/
COC(=O)c1sc(NC(=O)Cc2cccs2)nc1C,13µM*,?,-8%,-1,-6%,-3%
O=C(O)CCN1C(=O)C2C3C=CC(C3)C2C1=O (stereo not given),-15%,?,-8%,3,-2%,-4%
Cc1ccc(S(=O)(=O)/N=C2/NC(=O)/C(=C/c3ccncc3)S2)cc1,?,47,14µM*,/,16%,1%
CC(=O)c1ccc(NC(=O)c2cc(-c3ccc(C)s3)nc3ccccc23)cc1,/,/,/,4,/,/
CCc1ccc(C(=O)CN(C#N)c2nc(C)cc(C)n2)cc1,-6%,55,-11%,15,?,-2%
Cc1ccc(-n2c(C)cc(/C=N/Nc3ccc([N+](=O)[O-])cn3)c2C)cc1,10µM*,14,-5%,5,9%,-6%
COc1ccc(NC(=S)N(Cc2ccc(Cl)cc2)Cc2ccc(C(=O)O)cc2)cc1Cl,20µM*,/,/,/,?,-2%
Cc1cccc(NC(=O)CS(=O)(=O)c2cccc3nsnc23)c1,/,/,/,/,12%[46 µM],/
ClC1(Cl)CC1Cn1c(C2CC2)nc2ccccc21 (stereo not given),10µM*,/,/,/,-1%[46 µM],-1%
Cc1cc(C)nc(-n2nc(C)cc2NC(=O)CNC2CCCCC2)n1,?,27,-9%,15,3%,1%
Cc1ccc(OC(=O)c2ccc(N3CCOCC3)c([N+](=O)[O-])c2)cc1,7.1µM*,?,?,3,0%,-4%
O=C(O)/C=C\C(=O)NNC(=O)c1cc(-c2ccccc2)n[nH]1,25µM*,/,/,/,/,/
CCN1C(=O)C(O)(CC(=O)c2ccc(-n3cccc3)cc2)c2ccccc21 (stereo not given),-11%,-100*,-12%,-5,-7%,-2%
CC(C)CNC(=S)NC(=O)c1ccc(Cl)cc1Cl,22µM*,-5,/,-2,-16%,/
COc1ccc(C(C)=O)cc1COC(=O)c1ccc(N)c([N+](=O)[O-])c1,10µM*,/,/,/,-9%[46 µM],2%
O=C(Nc1sc2c(c1C(=O)O)CCC2)c1cccs1,?,28,25µM*,?,?,-23%
Cc1ccccc1NS(=O)(=O)c1ccc(NC(=O)CSCc2ccc(Br)cc2)cc1,5%,-99*,1%,-3,?,1%
Cc1c(C(=O)N(C)C)sc2c1c(=O)n(-c1ccccc1C(F)(F)F)c(=O)n2Cc1ccccc1C#N,/,/,/,/,-4%[46 µM],/
